Screening results deposited in PubChem by National Center for Advancing Translational Sciences (NCATS).
Compounds with a hit are over-represented: about 2.5% of the library has one in this group of screens.
Anesthetic bind – binds horse apoferritin like a general anesthetic. 350,000 compounds, 0.074% hits. apoferritin/1-aminoanthracene competitive binding, fluorescence. Potency, µM (titrated, usually from 77.5 µM), inactives show at the highest dose activity change, negative = displacement, hits mostly inhibitors; also: potency is read from the fitted curve at half-maximal effect; % is scaled to controls: 0 for no effect and ±100 for the full control effect; nearly all actives have a fitted effect of over 20% in size
Target sequence (P02791 2-175 limits assumed): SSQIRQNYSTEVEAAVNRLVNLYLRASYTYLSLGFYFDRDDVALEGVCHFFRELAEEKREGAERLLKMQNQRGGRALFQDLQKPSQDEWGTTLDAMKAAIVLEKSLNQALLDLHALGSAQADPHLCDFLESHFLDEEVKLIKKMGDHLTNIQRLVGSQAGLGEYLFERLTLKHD
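Steps: apoferritin (10 uM) was premixed with half-saturated 1-AMA in PBS, compounds were pin-transferred, plates stood 10 min at room temperature, fluorescence was read at 380/535 nm, and curves were fitted with a Hill equation.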
CCT modulator – cytosolic chaperonin activity modulation. activity change, % (no concentration beside the values), hits read low. 360,000 compounds, 0.3% hits. purified chaperonin ATPase assay, HTRF ADP detection, 30 min. AID 651819; in the data active = activity change below about -30%; also: % is scaled to controls: 0 for no effect and ±100 for the full control effect
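Nucleotide hydrolysis assay: TRiC at 20–40 nM final (set by batch activity) with 10 uM ATP, 30 min at 37 °C, in presence of 76 uM compound. Detection by competitive ADP HTRF, 30 min ambient.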
aSyn yeast inh – rescues yeast growth from alpha-synuclein toxicity; Yeast expressing alpha-synuclein, growth rescue, BacTiter-Glo, 24 h; Potency, µM (highest dose often 46.1 µM), for the others: at the top dose growth rescue (activation), actives largely listed as activators; 370,000 compounds, 0.14% hits; AID 652106; also: potency is read from the fitted curve at half-maximal effect; % of control where 0% means no effect; nearly all actives have a fitted effect of over 65% in size
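Screening used galactose-induced yeast with toxic alpha-synuclein levels, exposed to compound for 24 hr at 30 deg C. Cell growth, read with BacTiter-Glo luminescence, gave the measured signal.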
Mito fusion yeast – mitochondrial division inhibition or fusion activation | S. cerevisiae fusion-defective mutant growth rescue, CellTiterGlo 48 h | Potency, µM (highest dose often 46.1 µM), for inactives: at the top dose growth rescue (activation), actives largely listed as activators | 320,000 compounds, 0.23% hits | AID 485298; also: potency is read from the fitted curve at half-maximal effect; % of control where 0% means no effect; nearly all actives have a fitted effect of over 45% in size
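Read-out: ATP-based luminescence (CellTiterGlo, 10 min ambient) reporting growth of fusion-defective ts yeast after 48 hours at 37C on glycerol/ethanol YPEG medium in the presence of compound.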
pAkt inh – Akt phosphorylation inhibition | Neuro2A IGF-stimulated pAkt S473 HTRF, 20 min; active compounds read low | activity change, % for hits at 50 µM | 360,000 compounds, 0.32% hits; in the data active = activity change below about -80%; inconclusive = mostly about -51% to -80%; also: % is scaled to controls: 0 for no effect and ±100 for the full control effect
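Neuro2A cells in DMEM with 0.5% FBS, overnight at 37 deg C, given compound at single 50 µM final, then IGF (6 nM final) for 20 min at 37 deg C. Lysed; phospho-Akt Ser473 by HTRF after 24 h, 665/615 ratio.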
TDP43 rescue – inhibitors of TDP-43 toxicity in yeast | 410,000 compounds, 1.8% hits | Potency, µM (doses to about 46.1 µM), without a hit: at the top dose growth rescue (activation), actives largely listed as activators | TDP-43 expressing yeast growth rescue, BacTiter-Glo, 24 h | AID 652104; also: potency is read from the fitted curve at half-maximal effect; % of control where 0% means no effect; nearly all actives have a fitted effect of over 50% in size
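Readout is BacTiter-Glo luminescence of cell growth, so inhibitors register as activators. TDP-43-expressing yeast at OD600=0.02 in galactose medium, after raffinose pregrowth to mid-log, were incubated with compound for 24 hr at 30 deg C.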
The depositor's hits bear a star; i = inactive; ? = inconclusive; . = not tested or not shown; [ ] = another dose, or the depositor's remark. Unless noted, calls follow the shape of the dose curve; as a rule, active = well fitted curve in the direction sought with a large enough effect; inconclusive = small, poorly fitted or top-dose-only effect, or another doubt; inactive = no such curve, though single readings can be large; an effect the other way counts as inactive or inconclusive.

SMILES	Anesthetic bind	CCT modulator	aSyn yeast inh	Mito fusion yeast	pAkt inh	TDP43 rescue
CC[C@H](C)[C@H](NC(=O)[C@H](Cc1ccc(O)cc1)NC(=O)[C@H](CCCNC(=N)N)NC(=O)[C@H](CCCNC(=N)N)NC(=O)[C@H](CC(C)C)NC(=O)[C@H](CCC(N)=O)NC(=O)[C@@H](NC(=O)[C@H](CCC(=O)O)NC(=O)[C@H](Cc1ccc(O)cc1)NC(=O)[C@H](CCC(N)=O)NC(=O)[C@H](C)NC(=O)[C@H](CCCNC(=N)N)NC(=O)[C@H](CCC(N)=O)NC(=O)[C@H](CCC(=O)O)NC(=O)[C@H](Cc1cnc[nH]1)NC(=O)[C@@H](NC(=O)[C@H](C)NC(=O)[C@H](Cc1ccc(O)cc1)NC(=O)[C@H](CC(=O)O)NC(=O)CNC(=O)[C@@H]1CCCN1C(=O)[C@H](Cc1ccc(O)cc1)NC(=O)[C@H](CCSC)NC(=O)[C@@H]1CCCN1C(=O)[C@H](CCC(=O)O)NC(=O)[C@H](CC(C)C)NC(=O)[C@@H]1CCCN1C(=O)[C@H](C)N)[C@@H](C)O)[C@@H](C)O)C(=O)N[C@@H](CC(N)=O)C(=O)N[C@H](C(=O)N[C@@H](CC(C)C)C(=O)N[C@H](C(=O)N[C@@H](CCCNC(=N)N)C(=O)N1CCC[C@H]1C(=O)N[C@@H](CCCNC(=N)N)C(=O)N[C@@H](Cc1ccc(O)cc1)C(N)=O)[C@@H](C)O)[C@@H](C)O	-14%	.	.	.	.	.
O=C(CNCc1ccccn1)N1CCc2ccccc2C1	4%	-44*	-2%	19%	i	-22%
Cc1ccc(C)c(NC(=S)NCCc2ccc(F)cc2)c1	2%	2	2%	23%	i	?
CC1CCN(S(=O)(=O)c2ccc(C(=O)Nc3nnc(C4CC4)o3)cc2)CC1	7%	-2	18µM*	4%	i	?
CCCCCc1ccc(OCCCC[n+]2ccccc2)c(CCCCC)c1	?	0	-38%	28%	i	?
O/N=C/c1ccc(OCc2ccccc2)c(Br)c1	?	0	-15%	?	i	13µM*
Cc1c(C(=O)Nc2nccs2)oc2ccc(Br)cc12	.	1	-5%	.	i	-13%
COc1ccccc1NC(=O)c1cc(S(=O)(=O)NC2CCCC2)ccc1F	-23%	1	6%	6%	i	?
Cc1ccc2nc(-c3ccco3)c(Cc3ccccc3)n2c1	.	-2	-16%	.	i	24%
Cc1ccccc1COC(=O)CCCC1=NS(=O)(=O)c2ccccc2N1	-7%	-1	0%	-4%	i	-10%
CCCCC12CN3CC(C)(CN(C1)C3c1c(C)[nH]c(=O)[nH]c1=O)C2=O (centres undefined)	2%	.	.	.	.	13%
O=S(=O)(NCC(c1ccco1)S(=O)(=O)c1cccs1)c1ccc(Cl)cc1 (centres undefined)	-8%	.	.	.	.	?
CCc1cc(=O)oc2cc(OCC(=O)OC)c(Cl)cc12	-1%	0	1%	-2%	i	11µM*
CCOc1cc(C2Nc3ccccc3C(=O)N2Cc2ccco2)ccc1O (centres undefined)	.	.	-9%	.	.	.
Fc1ccccc1SCc1nnc(-c2ccccc2Br)o1	?	0	13%	2%	i	22µM*
c1ccc(-c2ccccc2OCCCN2CCOCC2)cc1	-10%	-3	0%	20µM*	i	3%
COc1ccc(NC(=O)c2sccc2-n2cccc2)cc1	-14%	-2	-3%	-2%	i	13µM*
C=C1C=C(C(F)F)n2ncc(C(=O)NCc3ccc(Cl)cc3)c2N1	.	.	0%	.	.	.
COc1cc(/C=C2\SC(N3CCCCC3)=NC2=O)cc(OC)c1OC	6%	0	0%	5µM*	i	-3%
Oc1ccc(Cc2ccc(Cl)cc2)c(O)c1	?	0	-20%	19%	i	?
CCOC(=O)CN1C(=O)C(C)(C)Oc2ccc(C(=O)NC(C)(C)CC)cc21	-9%	-2	-11%	0%	-111%*	-4%
CCC(C)(C)NC(=O)C(c1ccccc1F)N(Cc1ccco1)C(=O)Cn1nnc2ccccc21 (centres undefined)	?	0	-5%	10µM*	.	-17%
C=CCOC(=O)c1cn(CC)c2nc(C)ccc2c1=O	-8%	-2	-3%	16%	i	?
CC(C)CN(CC(C)C)c1ccc(/C=C/c2nc3ccccc3s2)cc1	.	.	-10%	.	.	.
Nc1ncnc2c1ncn2[C@H]1CC[C@@H](CO)O1	-1%	-2	-7%	-8%	i	13µM*
SMILES	Anesthetic bind	CCT modulator	aSyn yeast inh	Mito fusion yeast	pAkt inh	TDP43 rescue
CCCCc1ccc(S(=O)(=O)Nc2ccc(C)c(NS(C)(=O)=O)c2)cc1	-5%	-5	-4%	8%	i	6%
COC(=O)c1ccc(NC(=S)N2CCN(C(=O)c3ccco3)CC2)cc1	-10%	-40*	5%	-1%	i	13%
O=S(=O)(c1ccc(Cl)cc1)N1CCCC1c1nc(-c2ccc(Cl)cc2)no1 (centres undefined)	34%	0	19%	11%	i	-4%
Nc1ncnc2nc(-c3ccc(N4CCOCC4)nc3)cc(-c3cccc(Br)c3)c12	108%	.	21µM*	?	.	.
COCc1cc(O)c(O)c(O)c1-c1c(COC)cc(O)c(O)c1O	6%	.	-11%	.	.	.
COc1cccc(C2=NN(C(C)=O)C(c3cn(-c4ccccc4)nc3-c3cccs3)C2)c1 (centres undefined)	-1%	.	.	.	.	11%
COc1ccc(N2C(=O)CC(Sc3nc(C)c4c(n3)CCCC4)C2=O)cc1 (centres undefined)	-21%	-7	4%	-12%	i	-8%
CCC1CN(C(=O)N2CCC(C(=O)N3CCN(c4cc(C)ccc4C)CC3)CC2)c2ccccc2O1 (centres undefined)	?	.	.	.	.	22µM*
CC(C)(C)NC(=S)N1CCC(C(=O)c2ccc(F)cc2)CC1	1%	-2	5%	1%	i	20%
O=C(O)CCSCC(=O)Nc1c(C(=O)C2CC2)oc2ccccc12	-9%	1	2%	-2%	-100%*	13%
O=S(=O)(Nc1ccc2oc3c(c2c1)CCCC3)c1cc(Cl)ccc1Cl	-4%	.	.	.	.	35µM*
O=C(Nc1ccc2c(c1)OCCO2)c1cnn(-c2ccccc2)n1	.	-4	0%[1.84 µM]	5%	i	18µM*
C=C1CC[C@H](O)C/C1=C/C=C1\CCC[C@]2(C)C([C@H](C)CC[C@@H](O)C(C)(C)O)CC[C@@H]12 (some centres undefined)	-9%	.	.	.	.	.
N/C(=N\OC(=O)c1cccc2ccccc12)c1cccnc1	-11%	-1	-5%	11%	i	20µM*
Cc1nc(NCCc2ccc(O)cc2)c2nnn(Cc3ccccc3)c2n1	16µM*	1	-3%	2%	i	.
COc1cc(-c2nc(CCNC(=O)c3ccco3)cs2)cc(OC)c1OC	-2%	0	-3%	4%	i	5%
CC(C)NC(=O)c1sc2nc(-c3cccs3)cc(-c3cccs3)c2c1N	-14%	0	10%	2%	-94%*	?
CC(C)(C)c1ccc(OCCNC(=S)Nc2ccccc2)cc1	?	1	-1%	14%	i	13µM*
Cc1cccc(CNC(=O)CSCc2cnn(-c3ccccc3)c2-n2cccc2)c1	4%	.	.	.	.	21%
COc1cccc2ccc(CC(O)(c3ccccc3)c3ccccc3)nc12	.	-52*	-4%	.	i	19%
CC1CCCCC1NC(=S)Nc1ccc(SC(F)F)cc1 (centres undefined)	-22%	-1	-29%	-6%	i	20µM*
O=C(Nc1cccc(Cl)c1)OCCOCCOC(=O)Nc1cccc(Cl)c1	.	0	?	.	i	30%
CCOc1ccc(N(C)S(=O)(=O)c2ccc3c(c2)C(C)(C)C(=O)N3C)cc1	-5%	.	.	.	.	?
CSc1ccccc1NC(=O)CCS(=O)(=O)c1nc(-c2ccc3c(c2)OCO3)cc(C(F)(F)F)n1	43%	.	-4%	.	.	11µM*
COc1ccc2[nH]c3c(c2c1)CCNC3(C)CCc1ccc(Cl)nc1 (centres undefined)	-8%	-31*	-5%	-9%	i	-8%
Cc1cc(C)c2oc(-c3cccc(NC(=O)COc4ccc(Cl)cc4C)c3C)nc2c1	.	.	1%	.	.	.
